# Source: PubChem BioAssay (several laboratories)
# proKLK7 act = proKLK7 (human) activation, primary screen. purified proKLK7, EDANS-DABCYL substrate fluorescence; 100% is mature enzyme control, 0% vehicle. 0.9% of 370,000 active. AID 652039. activation, % at 7 µM;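 active means activation above the mean of all tested compounds plus 3 SD, computed per campaign excluding outliers beyond control limits, cut at about 13% in these data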
# AHR act = activates the human aryl hydrocarbon receptor; AHR-responsive luciferase reporter cells, luminescence; 2.5% of 320,000 active; activation, % at 5 µM; P35869; in the data active means activation above about 47%;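 further: 0% = vehicle wells and 100% = reference agonist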
# Target sequence (P35869 whole entry, looked up): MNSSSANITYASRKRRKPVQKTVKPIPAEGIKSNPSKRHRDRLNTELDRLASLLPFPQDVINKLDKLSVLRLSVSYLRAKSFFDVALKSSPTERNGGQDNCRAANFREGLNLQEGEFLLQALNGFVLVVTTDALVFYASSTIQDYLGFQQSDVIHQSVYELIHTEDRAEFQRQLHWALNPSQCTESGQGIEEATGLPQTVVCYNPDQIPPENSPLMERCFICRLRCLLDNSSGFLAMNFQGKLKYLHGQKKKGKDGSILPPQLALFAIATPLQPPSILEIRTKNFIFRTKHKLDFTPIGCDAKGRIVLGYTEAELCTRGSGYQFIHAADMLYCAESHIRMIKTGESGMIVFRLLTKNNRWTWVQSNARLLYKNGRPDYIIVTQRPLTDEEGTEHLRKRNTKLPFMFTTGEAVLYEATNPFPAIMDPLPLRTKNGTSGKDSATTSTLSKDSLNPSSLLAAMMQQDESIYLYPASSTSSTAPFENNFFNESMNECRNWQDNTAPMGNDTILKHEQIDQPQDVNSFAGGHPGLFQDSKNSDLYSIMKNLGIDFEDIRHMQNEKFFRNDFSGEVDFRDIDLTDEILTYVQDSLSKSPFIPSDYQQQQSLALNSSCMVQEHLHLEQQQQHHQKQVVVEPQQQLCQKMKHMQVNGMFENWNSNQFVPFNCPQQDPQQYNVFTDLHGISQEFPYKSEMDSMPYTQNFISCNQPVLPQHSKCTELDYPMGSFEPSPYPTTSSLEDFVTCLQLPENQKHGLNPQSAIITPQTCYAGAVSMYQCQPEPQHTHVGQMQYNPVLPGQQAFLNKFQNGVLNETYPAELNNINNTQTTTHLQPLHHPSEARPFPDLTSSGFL
# ADAM17 inh = inhibits human ADAM17 | recombinant ADAM17, EDANS/DABCYL FRET peptide cleavage | 0.83% of 370,000 active | P78536 | AID 720648 | inhibition, % at 6.95 µM;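 active means inhibition above the mean of compounds lying between control limits plus 3 SD, set per campaign, cut at about 8.5% in these data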;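 further: 0% = DMSO-only wells as the low control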
# rCAG binder = r(CAG) repeat RNA binding; AID 651821; inhibition, % at 3 µM; TO-PRO-1 dye displacement fluorescence; 1.3% of 370,000 active;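 active means inhibition above the plate cutoff, the mean of all test compounds on that plate plus 3 SD, cut at about 35% in these data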;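 further: 0% = DMSO alone and 100% = 100 µM mitoxantrone as full dye displacement; higher means more dye released from RNA so lower well fluorescence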
# GRIN3A LBD mod = NR3A (human) ligand-binding domain modulation | NR3A LBD differential scanning fluorimetry, Tm shift; 0% = protein alone, 100% = glycine-bound protein | Tm shift relative to glycine control, % at 25 µM | 2.5% of 340,000 active | AID 1259313;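 active means melting temperature shift of at least 10% of the positive control shift, at one fixed dose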
# ADAM10 inh = ADAM10 inhibition, QFRET primary screen. O14672. recombinant ADAM10, EDANS/DABCYL FRET peptide cleavage, 3 h. inhibition, % at 7 µM. 0.62% of 370,000 active;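 active means inhibition above a per-campaign cutoff equal to the mean of compounds falling between control-based bounds plus 3 SD, cut at about 20% in these data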;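 further: 0% = DMSO wells while the 100% control is not disclosed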
# rCAG bind conf = r(CAG) RNA repeat binding, confirmation; shares compounds with rCAG binder; TO-PRO-1 dye displacement fluorescence; inhibition, % at 3 µM; 70% of 4,300 active;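 active means inhibition above a per-plate cutoff, the mean inhibition of sample wells plus 3 SD, cut at about 35% in these data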;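 further: loss of TO-PRO-1 fluorescence as compound displaces dye from 1x1 AA loop RNA; 0% = DMSO only wells and 100% = 100 µM mitoxantrone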
# DNA CAG counter = counter-screen for rCAG RNA binders: DNA CAG dye complex inhibitors; shares compounds with rCAG binder; inhibition, % at 3 µM; d(CAG) DNA oligo TO-PRO-1 dye displacement, fluorescence; AID 652068; 94% of 4,300 active;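 active means inhibition above its plate's cutoff, the mean test-well inhibition plus 3 SD, cut at about 4.8% in these data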;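 further: 0% = DNA dye mix with DMSO and 100% = 100 µM mitoxantrone; hits displace the dye from DNA and so lower well fluorescence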
# DNA CAG DR = DNA CAG dye complex inhibition, dose response counter-screen; shares compounds with rCAG binder; DNA CAG/GTC duplex TO-PRO-1 dye displacement fluorescence; IC50, µM; 20% of 250 active; AID 686960; in the data active means IC50 below about 10 µM
# The depositor's hits bear a star; i = inactive; x = not tested or not shown. Most compounds without a hit are left out; they make up all but 7% or so of the library.
SMILES,proKLK7 act,AHR act,ADAM17 inh,rCAG binder,GRIN3A LBD mod,ADAM10 inh,rCAG bind conf,DNA CAG counter,others
Cc1ccc(N2C(=O)/C(=C/c3cccnc3)SC2=S)cc1,0,2,-1,1,-1,1,x,x,
Cn1cccc1-c1nc2ccc(NC(=O)c3ccccc3)cc2[nH]1,0,-8,0,2,5,5,x,x,
COC(=O)c1[nH]c2c(c1C)C(=O)CC(c1ccc(OC)cc1)C2 (stereo not given),0,4,1,0,1,-1,x,x,
C/C(=N\NC(=O)c1ccc(-c2ccccc2)cc1)C1C(=O)c2ccccc2C1=O,0,4,4,47*,6,14,83*,50*,
CCOc1ccc(CCNC(=O)c2ccc(Oc3ccccc3)cc2)cc1OCC,x,x,-3,x,x,-4,x,x,
Cc1ccc(NC(=O)CN2C(=O)S/C(=C\c3cc(C)n(-c4cccc(C(=O)O)c4)c3C)C2=O)cc1,1,0,-2,72*,-2,-9,71*,32*,DNA CAG DR=i
O=C(Nc1ncc2c(n1)-c1ccccc1CC2)c1ccccc1,0,20,-10,-4,0,-9,x,x,
COc1ccc2[nH]c(C(=O)O)c(NS(=O)(=O)c3ccc(C)cc3C)c2c1,2,5,-12,49*,-6,-34,24,4.9*,
O=C(c1cc2c(s1)CCCC2)N1CCN(CCO)CC1,0,1,4,0,-6,4,x,x,
Clc1ccc(CN2CCN(N=Cc3ccncc3)CC2)cc1,0,x,2,0,x,3,x,x,
O=C(O)c1cccc(NC(=S)NC(NC(=O)c2cccc([N+](=O)[O-])c2)C(Cl)(Cl)Cl)c1 (stereo not given),0,-3,5,53*,-9,5,30,8.7*,
CC1=C(C(=O)OC(C)C)C(c2ccc(Cl)cc2)n2c(sc(=Cc3ccc(OCC(=O)O)cc3)c2=O)=N1 (stereo not given),-1,x,1,42*,x,7,64*,30*,DNA CAG DR=>30
O=C(O)c1ccc(Cl)c(S(=O)(=O)Nc2cccc(C(=O)Nc3cccc(C(F)(F)F)c3)c2)c1,0,6,-3,39*,6,3,24,7.9*,
NS(=O)(=O)c1ccc(N=Nc2c(O)c(C(=O)O)cc3ccccc23)cc1,-1,6,-3,46*,2,13,48*,26*,
CNC[C@H]1OCc2ccccc2-c2ccccc2C(=O)N([C@H](C)CO)C[C@H]1C,-1,x,3,3,x,4,x,x,
CCC(NC(=O)CCc1c(C)c2cc3c(-c4ccccc4)coc3cc2oc1=O)C(=O)O (stereo not given),2,1,-37,37*,1,-76,42*,9.4*,
CCOc1cc(C(c2c(C)[nH][nH]c2=O)c2c(C)[nH][nH]c2=O)ccc1OCc1ccc([N+](=O)[O-])cc1,0,-2,1,39*,-5,10,42*,14*,
O=C(Cc1n[nH]c(=O)[nH]c1=O)N/N=C/c1c(O)ccc2ccccc12,-2,-1,-6,8,0,-4,x,x,
CC(C)C[C@@H]1COc2cc(Br)ccc2S(=O)(=O)N1Cc1cn(Cc2ccco2)nn1,1,x,-2,6,x,0,x,x,
Cc1ccccc1NC(=O)[C@H]1CC(=O)O[C@@H]1c1ccccc1,0,x,-2,2,x,-10,x,x,
CCN(CC)c1ccc(/C=N/NC(=O)CC(C)C)cc1,2,29,-69,-5,1,-182,x,x,
COc1ccc(OC)c(Nc2nc(-c3ccncc3)nc3ccccc23)c1,-1,x,-7,9,-2,-8,x,x,
Cc1nc(S(=O)(=O)c2ccc(Cl)cc2)c(NCc2ccccc2)o1,1,14,6,-9,1,-2,x,x,
CN(Cc1ccc(F)cc1)S(=O)(=O)c1nnc(NC(=O)c2ccccc2)s1,0,1,0,42*,4,-4,43*,11*,
Cc1c(C(=O)NNC(=S)Nc2ccc(S(N)(=O)=O)cc2)oc2ccccc12,-1,-4,-11,52*,6,-41,32,11*,
SMILES,proKLK7 act,AHR act,ADAM17 inh,rCAG binder,GRIN3A LBD mod,ADAM10 inh,rCAG bind conf,DNA CAG counter,others
CCC1=C(C)CN(C(=O)NCCc2ccc(S(=O)(=O)NC(=O)NC3CCC(C)CC3)cc2)C1=O (stereo not given),-1,0,0,42*,0,0,33,5.0*,
COc1ccc(N2CCN(S(=O)(=O)CCNC(=O)C3CCCCC3)CC2)cc1,0,1,1,-4,0,-1,x,x,
COC(=O)c1cn(-c2ccc(-c3noc4c3C(=O)N(CC(=O)N3CCOCC3)CC4)cc2)nn1,-1,x,0,2,x,0,x,x,
COCCN=c1scc(-c2cccs2)n1/N=C/c1ccc(O)c(O)c1O,0,21,14*,48*,0,24*,62*,30*,DNA CAG DR=9.2*
CCOC(=O)N1CCN(C(=O)C[C@H]2C[C@@]3(C(=O)OC)C(=C[C@H](COCc4ccccc4)O[C@@H]3C)N(CCC3=CCCCC3)C2=O)CC1,0,x,4,5,x,2,x,x,
Cc1ccc(NC(=O)OC2CC3CC2[C@H]2CCCCN2[C@H]3C)cc1 (stereo not given in full),0,x,-3,2,x,-7,x,x,
Cc1ccc(C)c(OCC(=O)Nc2cc(NC(=O)COc3cc(C)ccc3C)cc(C(=O)O)c2)c1,0,1,-1,49*,-2,11,77*,41*,
C=CCn1c(CSCc2ccc(Cl)cc2Cl)nnc1SCC(=O)Nc1ccc(C(=O)O)cc1,1,-1,-1,36*,1,1,53*,16*,
CCOC(=O)c1c(NC(C)=O)sc(/C(C)=N/Nc2ccc(C(=O)O)cc2)c1C,-1,0,0,40*,-2,-7,20,4,
Cc1cccc(NS(=O)(=O)c2nnc(NC(=O)c3ccc(C)c(C)c3)s2)c1,0,5,0,41*,6,-4,37*,14*,
Clc1ccc(OCc2cn3cccnc3n2)c2ncccc12,2,x,-25,-2,1,-68,x,x,
CC(C)c1cc(CNC(=O)C2CCC(=O)N(CCc3ccc(Cl)cc3)C2)on1 (stereo not given),0,1,1,-7,2,1,x,x,
NC(=O)c1ccc[n+]([C@H]2O[C@@H](COP(=O)([O-])OP(=O)(O)OC[C@H]3O[C@@H](n4cnc5c(N)ncnc54)[C@H](O)[C@@H]3O)[C@H](O)[C@@H]2O)c1,x,-1,x,x,2,x,x,x,
Cc1cccc(C)c1NC(=S)Nc1ccc(Cl)c(Cl)c1,1,1,1,1,-1,7,x,x,
